Hits are enriched below; roughly 1.2% of the tested compounds scored in any of these assays.
PLC-beta3 inh – inhibitors of human phospholipase C beta3 | Q01970 | AID 720704 | inhibition, % at 12.2 µM | Purified PLC-beta3, fluorogenic substrate, fluorescence | hit rate 0.18% among 370,000;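 note: 0% = median of compound wells on plate and 100% = full blocker control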
NPR1 activator – GC-A (human) enzyme activation. hit rate 0.14% among 370,000. activation, % at 10 µM. AID 1671463. HEK293 GC-A cells, cGMP TR-FRET, EC30 ANP; 0% at EC30 ANP, 100% saturating ANP. P16066; in the data active = activation above about 40%
PLCg1 inh – PLC-gamma1 (human) inhibition, primary screen | inhibition, % at 12.2 µM | P19174 | purified PLC-gamma1, fluorogenic substrate, fluorescence | hit rate 0.84% among 370,000; in the data active = inhibition above about 9.5%
NPR2 activator – GC-B (human) receptor activation; P20594; HEK293-GC-B cells, CNP EC30, cGMP TR-FRET; 0% at EC30 CNP, 100% saturating CNP; activation, % at 10 µM; hit rate 0.11% among 370,000; AID 1920062;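 active = activation at 10 µM reaching about 35% in either raw or pattern-adjusted values, limit read from the data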
Target sequence (P20594 whole entry, looked up): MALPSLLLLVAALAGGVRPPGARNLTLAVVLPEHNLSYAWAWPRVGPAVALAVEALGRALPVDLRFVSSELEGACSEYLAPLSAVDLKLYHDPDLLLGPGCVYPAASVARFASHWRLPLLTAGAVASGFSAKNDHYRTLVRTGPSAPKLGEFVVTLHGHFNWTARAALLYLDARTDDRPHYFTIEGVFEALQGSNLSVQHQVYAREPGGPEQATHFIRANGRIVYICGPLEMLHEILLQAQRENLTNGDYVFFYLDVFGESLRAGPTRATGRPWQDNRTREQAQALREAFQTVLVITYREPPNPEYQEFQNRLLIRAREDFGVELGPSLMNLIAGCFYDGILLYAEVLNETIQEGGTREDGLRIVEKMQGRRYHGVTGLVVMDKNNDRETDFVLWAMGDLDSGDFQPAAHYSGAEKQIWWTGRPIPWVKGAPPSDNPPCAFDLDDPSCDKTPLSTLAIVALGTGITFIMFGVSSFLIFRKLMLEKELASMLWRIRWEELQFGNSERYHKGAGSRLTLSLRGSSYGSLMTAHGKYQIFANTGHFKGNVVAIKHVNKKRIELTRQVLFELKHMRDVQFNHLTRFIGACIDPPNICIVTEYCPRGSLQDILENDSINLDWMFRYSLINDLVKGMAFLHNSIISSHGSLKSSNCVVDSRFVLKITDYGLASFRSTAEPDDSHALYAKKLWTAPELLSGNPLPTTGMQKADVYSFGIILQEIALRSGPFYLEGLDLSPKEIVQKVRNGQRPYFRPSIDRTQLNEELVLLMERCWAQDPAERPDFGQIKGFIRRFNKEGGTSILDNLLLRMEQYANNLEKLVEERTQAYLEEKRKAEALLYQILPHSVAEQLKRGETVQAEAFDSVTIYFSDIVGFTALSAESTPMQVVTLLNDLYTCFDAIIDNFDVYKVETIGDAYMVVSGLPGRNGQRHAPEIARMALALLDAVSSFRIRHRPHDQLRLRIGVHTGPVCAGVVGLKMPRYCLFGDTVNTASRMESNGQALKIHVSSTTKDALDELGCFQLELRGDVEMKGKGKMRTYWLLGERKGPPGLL
PLCg1 ctr – PLC-gamma1 inhibition, counter-screen for PLC-beta3 hits; hit rate 3.1% among 3,300; inhibition, % at 12.3 µM; AID 743258; purified PLC-gamma1, fluorogenic substrate, fluorescence; shares compounds with PLCg1 inh; in the data active = inhibition above about 9.5%
PLCb3 confirm – confirmation of human PLC-beta3 inhibitors; AID 743261; inhibition, % at 12.3 µM; purified PLC-beta3, fluorogenic substrate fluorescence; shares compounds with PLCg1 inh; hit rate 1% among 3,300
An asterisk follows results filed as active; nt = no result shown. Cut-off read from the data, not from the text of the source, unless noted: active = inhibition above about 11%; inactive = the rest.

SMILES	PLC-beta3 inh	NPR1 activator	PLCg1 inh	NPR2 activator	PLCg1 ctr	PLCb3 confirm
O=C(CN1CCOc2ccccc21)NC1CCN(Cc2ccccc2)CC1	1.8	-2.4	0.1	-2.0	nt	nt
COc1ccc(CCC(=O)NCc2ccccc2OC)cc1	-4.0	0.5	1.0	-1.5	nt	nt
O=C(c1cc2cc([N+](=O)[O-])ccc2oc1=O)N1CCOCC1	3.7	4.2	-0.9	8.7	nt	nt
CCOC(=O)c1cnn(CCOC(=O)c2cccc(F)c2)c1NC(=O)c1cccc(F)c1	6.7	-3.9	11.8*	-2.3	-5.9	-2.7
CCOc1ccc(/C=C/C(=O)Nc2ccc(OC)cc2[N+](=O)[O-])cc1	10.8*	-1.9	7.3	-4.6	-24.4	-21.3
COc1ccc(-c2noc3c2-c2nc(-c4ccccc4C)sc2CC3)cc1	0.2	-1.4	0.3	-4.0	nt	nt
N/C(=N\NS(=O)(=O)c1ccc(Cl)cc1)c1ccccn1	3.4	-1.5	10.3*	-0.3	-3.2	-2.8
COc1ccccc1CN1CC(C(=O)N(C)CCOc2ccccc2)CCC1=O (stereo not drawn)	-5.2	1.1	-1.2	2.4	nt	nt
O=S1(=O)[C@H]2C[C@@H]3C=C[C@@]2(CN1Cc1cccc(C(F)(F)F)c1)O3	2.5	-0.5	0.8	-3.0	nt	nt
COc1ccc(NC(=O)c2cc(C3CCCCN3C(=O)c3cc(F)ccc3C)on2)c(C)c1 (stereo not drawn)	3.2	-0.4	9.7*	3.0	-4.1	-3.2
Cc1ccnc(NC(=O)c2ccc(Cl)c(NC(=O)CCc3ccccc3)c2)c1	1.8	5.1	-1.8	-1.1	nt	nt
O=C(Nc1cc(Cl)ccc1O)C1CC(c2c(F)cccc2Cl)=NO1 (stereo not drawn)	-4.0	-1.6	10.1*	-5.3	-7.2	-3.1
C[C@H](CO)N1C[C@H](C)[C@@H](CN(C)C(=O)c2ccc(N3CCN(C)CC3)cc2)OCc2cnnn2CCCC1=O	0.6	4.5	-0.1	4.5	nt	nt
Cc1ccc(S(=O)(=O)CCC(=O)N(CCCN2CCOCC2)c2nc3ccccc3s2)cc1	0.2	-8.6	12.6*	-10.2	-5.5	-6.6
Cc1c(NC(=S)N/N=C/C=C/c2ccc([N+](=O)[O-])cc2)c(=O)n(-c2ccccc2)n1C	3.5	5.1	12.1*	-0.7	11.0*	5.0
c1ccc(CNc2ncnc3c2cnn3Cc2ccccc2)cc1	0.4	2.8	3.1	-0.3	nt	nt
Cc1ccc(NC(=O)C2CCCN(S(=O)(=O)c3ccc4c(c3)oc(=O)n4C)C2)nc1 (stereo not drawn)	4.6	-1.3	9.8*	0.6	-4.6	-1.6
O=C(NCC1CCN(Cc2ccc(Cl)cc2)CC1)C1CCCN(c2ncnc3c2nc2n3CCCCC2)C1 (stereo not drawn)	-7.4	-8.2	10.8*	-10.5	-3.1	-1.5
Cc1ccc(C(NC(N)=O)c2ccccc2C)cc1 (stereo not drawn)	0.5	-3.9	7.1	-1.8	nt	nt
O=C(c1ccc(Br)o1)N(Cc1ccccc1)Cc1ccccc1	-3.4	-10.0	-2.8	-13.6	nt	nt
CSC(=N/N=C(\N)c1cnccn1)SC	6.2	-1.2	12.9*	-0.8	4.9	1.0
CC(=O)Nc1cc(S(=O)(=O)Nc2ccccc2C)c(C)cc1C	6.0	-1.1	9.8*	8.9	-1.6	2.6
Cc1ccc(NC(=O)Cn2sc3nc(C)cc(C)c3c2=O)c(Cl)c1	-0.9	17.1	13.2*	5.0	-5.8	-2.3
Cc1cc(C)nc(SCCN(C)C)n1	3.8	3.5	2.5	-5.1	nt	nt
COc1ccc(Cn2nnnc2C(C(C)C)N(Cc2ccco2)Cc2cccs2)cc1 (stereo not drawn)	13.6*	-15.0	13.7*	-2.1	-2.5	-1.5
SMILES	PLC-beta3 inh	NPR1 activator	PLCg1 inh	NPR2 activator	PLCg1 ctr	PLCb3 confirm
COCCN1C(=O)c2oc3cc(C)c(C)cc3c(=O)c2C1c1cccc(O)c1 (stereo not drawn)	-0.9	5.7	14.9*	-2.3	-7.9	-2.2
CC(C)(C)OC(=O)N1Cc2ccccc2C[C@H]1C(=O)NCC(=O)NC1CCCCC1	-4.7	-2.4	-0.6	0.1	nt	nt
Cn1nnnc1SCCNCc1cccc2ccccc12	-136.7	2.3	-0.1	-1.1	nt	nt
COc1ccccc1C(=O)NC(=O)COC(=O)c1ccc([N+](=O)[O-])cc1Cl	-2.1	-5.3	4.9	4.7	nt	nt
CCN(C(=O)CCc1ccccc1)C1CCCCC1	-6.2	6.1	0.0	3.0	nt	nt
COc1ccccc1CNC(=O)CN(Cc1ccc(Cl)cc1)S(C)(=O)=O	11.0*	-12.5	3.3	-11.2	-3.4	2.1
CCc1cc(C(=O)NNC(=O)CCl)sc1C	1.6	2.8	10.6*	0.9	-3.3	-2.4
Cc1cccc2cc(C3CC(c4ccco4)=NN3S(C)(=O)=O)c(Cl)nc12 (stereo not drawn)	-5.8	1.1	-0.3	0.6	nt	nt
Cc1cc(=O)[nH]c(N2CCCC2)n1	4.7	-5.8	11.6*	-1.7	-9.4	-2.6
CC(C)CNC1=CC(=O)CC(c2ccco2)C1 (stereo not drawn)	-6.9	-2.0	-4.5	3.8	nt	nt
CCOC(=O)C1(CC2CCCCO2)CCN(C(=O)Nc2cccc(SC)c2)CC1 (stereo not drawn)	3.5	0.8	7.2	4.7	nt	nt
COC(=O)c1ccc(NC(=S)NC2CC3CCC2C3)cc1 (stereo not drawn)	5.5	7.8	9.6*	4.1	4.1	3.8
Cc1ccnc(NC(=O)c2ccc(Cl)c(NC(=O)C(C)Oc3ccccc3)c2)c1 (stereo not drawn)	5.2	12.8	9.9*	11.3	-5.5	-3.6
CN(C)S(=O)(=O)N1CCC(Cc2ccccc2)CC1	-0.2	-0.8	-2.1	3.6	nt	nt
CCOc1ccc(NC(=O)/C=C/c2ccccc2)c([N+](=O)[O-])c1	0.9	1.3	0.4	-3.4	nt	nt
COc1ccc(CCN2CC(C(=O)N(C)CC(=O)Nc3ccc(F)c(F)c3F)CC2=O)cc1OC (stereo not drawn)	-0.9	1.4	11.1*	1.2	-3.8	-0.9
Cc1ccc(C2CC(c3ccc(Cl)cc3)n3nc(N)nc3N2)cc1 (stereo not drawn)	-83.9	-2.3	-59.6	1.9	nt	nt
COc1ccc(CN(C)C(=O)c2ccc(NS(=O)(=O)c3ccc4[nH]c(=O)[nH]c4c3)cc2)c(OC)c1	-2.1	-2.8	15.5*	5.6	1.2	-5.4
CC(=O)c1cnc2sccn2c1=O	10.5	-2.2	13.6*	6.8	-4.7	-2.1

Bioassay records as filed in PubChem BioAssay.
